RORgamma inh: ROR gamma (mouse) transcription inhibition; Drosophila S2 Gal4-RORgamma UAS-luciferase reporter, 20 h; Potency, µM (series often up to 53.6 µM), usual class: inhibitors; hit rate 5.4% among 310,000; AID 2551; further: nearly all actives have a fitted effect of over 60% in size
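Compounds are pin-transferred onto Drosophila Schneider cells expressing a copper-inducible Gal4–ROR gamma transactivation domain fusion. After 1 hr, copper sulfate is added to 700 uM final; luciferase is read 20 hr later.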
TDP1 cell CPT: DT40-hTDP1 cell growth loss with CPT; hit rate 12% among 420,000; chicken DT40 Tdp1-/-;hTDP1 cells + 20 nM CPT, ATP luminescence, 48 h; Potency, µM (series often up to 46.2 µM), hits mostly inhibitors; AID 686979; further: nearly all actives have a fitted effect of over 55% in size
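Chicken DT40 Tdp1-/- cells complemented with human TDP1, 400 cells/well, exposed to compounds plus 20 nM camptothecin for at least 48 h at 37 C; viability read as ATP content by CellTiter-Glo luminescence.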
TDP1 cell noCPT: qHTS for Inhibitors of human tyrosyl-DNA phosphodiesterase 1 (TDP1): qHTS in cells in absence of CPT. DT40 Tdp1-/- hTDP1 cells, no CPT, ATP luminescence, 48 h. Potency, µM (series often up to 46.2 µM), actives largely listed as inhibitors. hit rate 15% among 420,000. AID 686978, 2013; further: nearly all actives have a fitted effect of over 55% in size
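Growth kinetics read by CellTiter-Glo luminescence after ≥48 hr at 37 °C. Cells: DT40 Tdp1-/- stably carrying human TDP1, 400 per well, compound exposure in the absence of CPT (DMSO vehicle).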
VP16 counter: inhibits Gal4-VP16 luciferase reporter, ROR gamma counter-screen | Potency, µM (doses to about 53.6 µM), actives largely listed as inhibitors | hit rate 3.5% among 310,000 | AID 2546 | Drosophila S2 Gal4-VP16 UAS-luciferase, luminescence, 20 h;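 further: Gal4-VP16 expression switched on by copper sulfate through the metallothionein promoter; nearly all actives have a fitted effect of over 50% in size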
TDP1 inh: TDP1 (human) enzyme inhibition. Potency, µM (doses to about 130 µM), hits mostly inhibitors. hit rate 0.28% among 350,000. Q9NUW8. recombinant TDP1, AlphaScreen DNA substrate cleavage; further: nearly all actives have a fitted effect of over 40% in size
Target sequence (Q9NUW8 whole entry, looked up): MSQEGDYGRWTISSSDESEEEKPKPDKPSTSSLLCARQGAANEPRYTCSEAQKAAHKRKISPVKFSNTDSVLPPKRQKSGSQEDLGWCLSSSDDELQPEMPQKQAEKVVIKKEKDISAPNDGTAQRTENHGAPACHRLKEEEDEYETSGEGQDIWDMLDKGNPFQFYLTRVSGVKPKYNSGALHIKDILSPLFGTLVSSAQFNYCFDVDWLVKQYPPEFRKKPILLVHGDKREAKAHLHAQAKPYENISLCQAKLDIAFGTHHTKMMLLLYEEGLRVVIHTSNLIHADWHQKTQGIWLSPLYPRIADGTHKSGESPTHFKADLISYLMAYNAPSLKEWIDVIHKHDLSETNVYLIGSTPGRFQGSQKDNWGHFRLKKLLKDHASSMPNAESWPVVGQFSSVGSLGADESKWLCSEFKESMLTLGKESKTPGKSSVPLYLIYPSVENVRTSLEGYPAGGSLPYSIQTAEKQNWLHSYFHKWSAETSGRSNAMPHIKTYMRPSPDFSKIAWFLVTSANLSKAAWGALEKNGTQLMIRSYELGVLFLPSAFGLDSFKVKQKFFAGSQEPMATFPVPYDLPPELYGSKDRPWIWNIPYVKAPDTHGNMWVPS
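Compounds were preincubated with Tdp1 (1 nM final) for 15 min at room temperature before substrate (15 nM final) started a 5 min reaction; beads (10 ug/ml final) were then added for 10 min before AlphaScreen detection.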
Each line names hits and unclear results; the compound was inactive in the other large screens; ! = not confirmed by another sample. The list is not random: actives were taken first. Their share in the collection is about 19%. The call rests on the fitted dose curve; in most records, active means well fitted curve in the direction sought with a large enough effect; inconclusive means small, poorly fitted or top-dose-only effect, or another doubt; inactive means no such curve, though single readings can be large; an effect the other way counts as inactive or inconclusive.

O=C1/C(=C\c2ccco2)CCC/C1=C\c1ccco1	TDP1 cell CPT 16.4µM, TDP1 cell noCPT inconclusive
CCOc1ccc2[nH]c3c(N4CCc5ccccc5C4)ncnc3c2c1	RORgamma inh inconclusive, TDP1 cell CPT 14.6µM, TDP1 cell noCPT 16.4µM, VP16 counter inconclusive
O=C(Nc1nccs1)c1ccc(S(=O)(=O)c2ccccc2)cc1	none
O=C(c1ccccc1)N1CCN(c2ccc([N+](=O)[O-])c(NCc3cccnc3)c2)CC1	TDP1 cell CPT inconclusive, TDP1 cell noCPT inconclusive
CC(C)N1CCc2c(sc(NC(=O)c3cc(-c4cccs4)nc4ccccc34)c2C(N)=O)C1	RORgamma inh inconclusive, TDP1 cell CPT 18µM, TDP1 cell noCPT 9.2µM, VP16 counter inconclusive
CCCCOC(=O)c1cc2c(cn1)[nH]c1ccccc12	RORgamma inh 16µM, TDP1 cell CPT 21µM!, TDP1 cell noCPT 18µM, VP16 counter 32µM
Cc1cccc(-c2nc(CCNC(=O)Cc3ccccc3)cs2)c1	TDP1 cell CPT inconclusive, TDP1 cell noCPT 21µM (no result: RORgamma inh, VP16 counter)
CC(C)C[C@H]1CNC(=S)N1CC1CCCN1C[C@H](CC(C)C)N1C[C@H](Cc2ccc(O)cc2)N(CC2CCCCCC2)C1=S (some centres undefined)	TDP1 cell CPT 23.1µM, TDP1 cell noCPT 18.4µM (no result: RORgamma inh, VP16 counter, TDP1 inh)
Cc1ccc(C(=O)N(C)CC(=O)Nc2ccc(Cl)c(C(F)(F)F)c2)cc1S(=O)(=O)N1CCCCC1	TDP1 cell CPT inconclusive, TDP1 cell noCPT 23µM (no result: RORgamma inh, VP16 counter)
Fc1cccc(Nc2nc(N3CCOCC3)nc(N3CCOCC3)n2)c1	TDP1 cell CPT 18.4µM (no result: TDP1 inh)
CN(Cc1ccccc1)c1ccc2nnc(-c3ccccc3)n2n1	RORgamma inh inconclusive, TDP1 cell CPT inconclusive, TDP1 cell noCPT inconclusive
Fc1ccc2[nH]c3c(N4CCc5ccccc5C4)ncnc3c2c1	RORgamma inh 11.2µM, TDP1 cell CPT 1.84µM, TDP1 cell noCPT 1.84µM, VP16 counter 3.16µM
S=C(NCCc1ccccc1)Nc1ccccc1N1CCOCC1	TDP1 cell CPT inconclusive, TDP1 cell noCPT inconclusive, VP16 counter inconclusive
COc1ccccc1CNc1nc(-c2cccc(NS(C)(=O)=O)c2)nc2ccccc12	TDP1 cell CPT inconclusive, TDP1 cell noCPT inconclusive (no result: TDP1 inh)
Cc1ccc(N(CC(=O)NCc2ccco2)C(=O)CCC(=O)Nc2nccs2)c(C)c1	none
CCN(C)C1CN(Cc2cn(Cc3cccc(Cl)c3)nn2)S(=O)(=O)C1 (centres undefined)	none (no result: RORgamma inh, VP16 counter, TDP1 inh)
O=[N+]([O-])c1ccc(/C=C/c2nc3ccc([N+](=O)[O-])cc3[nH]2)cc1	TDP1 cell CPT 5.8µM, TDP1 cell noCPT 4.11µM, VP16 counter inconclusive
